Experimental data as given in PubChem BioAssay AID588413 (Sanford-Burnham Center for Chemical Genomics, 2011).
Out of some 340,000 compounds screened, about 2,500 (0.74%) were called active.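 The calls were made as follows: active = inhibition above about 55% (limit read from the data); inactive = the rest.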 The sample as a whole holds a higher share of actives than the screen did.

assay: Gli-Sufu pathway antagonists, primary screen, luciferase luminescence, Sufu-KO-LIGHT cells, uHTS (AID 588413); details: Sufu-KO-LIGHT fibroblasts, Gli luciferase reporter luminescence; at 5 µM; stronger effect = higher value;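 also: 0% = DMSO-treated cells and 100% = wells with medium but no cells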

Compound	inhibition
COC(=O)c1cccc(NC(=O)c2cccc(N3C(=O)CCC3=O)c2)c1	8.09% (inactive)
CCCc1nnc(SCC(=O)Nc2ccc(C(=O)OCC)cc2)o1	-7.14% (inactive)
Cc1ccc(S(=O)(=O)N2CCN(C(=O)c3ccc(-n4cncn4)c([N+](=O)[O-])c3)CC2)cc1	1.3% (inactive)
CSc1ccccc1NC(=O)Cc1ccc(Br)cc1	1.53% (inactive)
CCc1cccc2c3c([nH]c12)C(CC)(CC(=O)O)OCC3 (stereo unspecified)	-4.38% (inactive)
Cc1onc(C(=O)NCc2ccc(F)cc2)c1[N+](=O)[O-]	3.05% (inactive)
O=c1c2ccccc2ncn1/N=C/c1ccccc1	20.9% (inactive)
O=C(NCCS(=O)(=O)NCc1ccc(Cl)cc1)c1ccccc1	-12.9% (inactive)
Cc1ccc(NC(=O)C(C)Sc2nnc(C3CC3)n2C2CC2)cc1S(=O)(=O)N1CCOCC1 (stereo unspecified)	4.31% (inactive)
N#Cc1c(-c2ccccc2)nc(SCc2cccc(C(F)(F)F)c2)[nH]c1=O	2.78% (inactive)
O=C(CC(O)(C(F)(F)F)C(F)(F)F)Nc1ccc(Cl)c(Cl)c1	78.9% (active)
Cn1nccc1C(=O)NC1CCCc2c1cnn2-c1ccccc1F (stereo unspecified)	77.6% (active)
O=C(/C=C/c1ccc([N+](=O)[O-])o1)NNC(=O)c1ccc(F)cc1	67.6% (active)
O=C(N=C1SC2CS(=O)(=O)CC2N1c1cc(Cl)ccc1Cl)C1CC1 (stereo unspecified)	6.54% (inactive)
O=C(Nc1ccccc1C(=O)NCCCn1ccnc1)c1ccc(Cl)cc1Cl	19.3% (inactive)
CC(=O)N1CCC(C(=O)Nc2nc(-c3ccccc3)ns2)CC1	-14.5% (inactive)
COCCCNC(=O)Cn1cc(C(=O)C2CC2)c2ccccc21	5.8% (inactive)
COc1cccc(-n2nc(C(=O)N3CCN(Cc4ccccc4)CC3)c3ccccc3c2=O)c1	11% (inactive)
O=C(OC1CCOC1=O)c1ccc(-c2nc3ccccc3s2)s1 (stereo unspecified)	-21% (inactive)

Compound	inhibition
O=C(NCCC1CCCCN1S(=O)(=O)c1cccs1)C(=O)Nc1ccc(F)cc1F (stereo unspecified)	15.3% (inactive)
COc1ccc(/C=N/N=C2/C(=O)Nc3ccccc32)cc1O	58.7% (active)
C/C(=N\NC(=O)c1ccccc1F)c1ccccn1	58.4% (active)
N#CCC(=O)Nc1ccc(C(=O)OCC(=O)Nc2sc3c(c2C#N)CCCC3)cc1	-9.19% (inactive)
CSc1ncccc1C(=O)Nc1nc2ccc(F)cc2s1	56.9% (active)
CCCn1c2ccccc2c2cnn(CC(=O)NCCCN3CCCCC3CC)c(=O)c21 (stereo unspecified)	12.7% (inactive)
CC1CCCN(C(=O)CN2C(=O)c3ccccc3S2(=O)=O)C1 (stereo unspecified)	6.76% (inactive)
CN1C2CCC1CC(NC(=O)c1ccc([N+](=O)[O-])cc1)C2 (stereo unspecified)	-0.59% (inactive)
COc1ccccc1CNC(=O)C1CCN(c2nc3ccccc3o2)CC1	79.4% (active)
Cc1ccccc1NC(=O)Cn1cc(C(=O)C2CC2)c2ccccc21	-3.91% (inactive)
N#C/C=C/N1CCN(Cc2ccc3c(c2)OCO3)CC1	1.76% (inactive)
CC1OC2C(OC1C)N(S(C)(=O)=O)CCN2S(C)(=O)=O (stereo unspecified)	-7.55% (inactive)
COC(=O)c1sc(NC(=S)NC(=O)c2ccc(C)cc2)nc1C	-41.9% (inactive)
CSc1ncccc1C(=O)Nc1ccc(C)cn1	-28.8% (inactive)
CCC1CCCCN1C(=S)NC(=O)c1ccco1 (stereo unspecified)	3.37% (inactive)
CC(=NNC(=S)N1CCCCCC1)c1ccccn1	63.6% (active)
CCCN(CCC)C(=S)Nc1cc(C(=O)OC)ccc1C(=O)OC	1.47% (inactive)
COc1cccc(/C=N/Nc2ccc(S(=O)(=O)Nc3ccccc3C(=O)O)cc2[N+](=O)[O-])c1O	6.14% (inactive)
C=CCc1c(C)nc2cc(-c3ccccc3)[nH]n2c1=O	27.4% (inactive)

Compound	inhibition
Nc1nc(SCC(=O)Nc2ccc(Cl)c([N+](=O)[O-])c2)n[nH]1	-5.39% (inactive)
Cc1ccc2nc(-c3ccc(Br)cc3)cn2c1	20.9% (inactive)
Cn1ccsc1=NC(=O)c1cc(S(=O)(=O)N2CCOCC2)ccc1Cl	-4.66% (inactive)
CCC1CCCCN1C(=O)CSc1nc2c(c(=O)n1C)SC(C)C2 (stereo unspecified)	1.3% (inactive)
N#Cc1c(-c2cccs2)nc(SCC(=O)c2ccc(Br)cc2)[nH]c1=O	4.3% (inactive)
O=C(O)C1CC(=O)N(Cc2cccnc2)C1 (stereo unspecified)	-11.1% (inactive)
Cc1ccc2cc(/C=N/Nc3ccc(C(=O)O)cc3)c(Cl)nc2c1	-101% (inactive)
COc1cccc(-n2cc(C(=O)O)c3ccccc3c2=O)c1	59.2% (active)
CCN(CC)CCCC(C)n1c2nc(=O)[nH]c(=O)c-2nc2cc(Cl)ccc21 (stereo unspecified)	83.6% (active)
COc1ccccc1N1CCN(C(=O)c2cc(=O)c3cc(C)ccc3o2)CC1	7.53% (inactive)
CCN(CC(=O)Nc1c(F)cccc1F)C(=O)c1ccc(Sc2nncn2C)c([N+](=O)[O-])c1	31.3% (inactive)
O=C(COc1cccnc1[N+](=O)[O-])Nc1ccc(Cl)cc1F	-19.8% (inactive)
CCOc1ccc2nc(N(CCCN(C)C)C(=O)c3ccc(C(=O)c4ccccc4)cc3)sc2c1	65.2% (active)
Cc1ccc(NC(=O)c2sccc2C)cc1[N+](=O)[O-]	-30.3% (inactive)
CC1CCc2sc(C(=O)NCC(c3ccco3)N3CCCCC3)cc2C1 (stereo unspecified)	16.2% (inactive)
Cc1coc2c1c(C)cc1oc(=O)c(CC(=O)NCC(=O)N[C@H](C(=O)O)C(C)C)c(C)c12	23.9% (inactive)
COCCN(C(=O)COC(=O)Cc1cccc(OC)c1)c1c(N)n(Cc2ccccc2)c(=O)[nH]c1=O	-12.3% (inactive)
O=C(CN1CCN(S(=O)(=O)c2cc(Cl)ccc2Cl)CC1)c1ccc(O)c(O)c1	58.2% (active)
